An excerpt weighted towards active compounds, which were near 14% of everything screened.
HADH2 inh = blocks human hydroxyacyl-CoA dehydrogenase type II; 73,000 compounds, 3.4% hits; recombinant HADH2, NADH fluorescence, beta-hydroxybutyryl-CoA; Q99714; Potency, µM (highest dose often 57.1 µM), hits mostly inhibitors; AID 886; also: nearly all actives have a fitted effect of over 60% in size
Target sequence (Q99714 whole entry, looked up, one chain of several): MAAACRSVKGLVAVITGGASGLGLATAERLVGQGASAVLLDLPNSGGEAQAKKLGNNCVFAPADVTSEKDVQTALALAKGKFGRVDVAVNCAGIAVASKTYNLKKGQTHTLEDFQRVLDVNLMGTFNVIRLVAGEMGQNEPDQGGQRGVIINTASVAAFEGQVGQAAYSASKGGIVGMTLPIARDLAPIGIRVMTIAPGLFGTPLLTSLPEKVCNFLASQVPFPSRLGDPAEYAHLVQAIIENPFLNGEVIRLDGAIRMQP
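His-tagged recombinant enzyme from E. coli, 20 nM, preincubated 15 min RT with compound; reaction started with 1 mM NAD+ and 90 uM beta-hydroxybutyryl-CoA in 100 mM Tris-HCl pH 9.0. NADH fluorescence (ex 360/em 450) read over 4 min; last-minus-first difference.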
A350 autofl = compound fluoresces in the Alexa 350 spectral region. Compound autofluorescence, 340/450 nm, Alexa 350 dye-equivalents; stronger effect = higher value. max dye-equivalent concentration, M. 59,000 compounds, 11% hits; in the data active = max dye-equivalent concentration above about 10 nM; inconclusive = mostly about 1.1 nM to 9.6 nM
HSD17B inhib = HSD17B dehydrogenase inhibition; Q99714; recombinant HSD17B10, NADH fluorescence kinetic; Potency, µM (doses to about 57.1 µM), usual class: inhibitors; 75,000 compounds, 7.6% hits;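 also: the protocol describes HADH2 (HSD17B10) and not the HSD17B4 of the title; nearly all actives have a fitted effect of over 70% in size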
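His-tagged E. coli-expressed HADH2 at 20 nM in 100 mM Tris-HCl pH 9.0 with 0.01 % Tween-20, preincubated 15 min with compound at room temperature. Reaction with 1 mM NAD+ and 90 uM beta-hydroxybutyryl coenzyme A; NADH fluorescence (360/450 nm) read kinetically over 4 min, last minus first point.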
CRE-bla Fsk = CRE-bla signaling modulation under forskolin stimulation | CHO CRE-bla reporter (cAMP response element driving beta-lactamase), forskolin EC10, beta-lactamase ratio | Potency, µM (highest dose often 38.2 µM), usual class: activators | AID 662 | 71,000 compounds, 2.5% hits; active = well fitted activation curve with a large enough effect in the signal ratio, with a control signal flat, not every such curve was filed as active; inconclusive = small, poorly fitted or top-dose-only effect, or effect the other way, or a change in a side signal; the % refers to the signal ratio
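qHTS titration format; CRE-bla CHO reporter; stimulus EC10 NKH 477, a water-soluble forskolin. Read: CCF4 460/530 nm ratio. Potency expressed as AC50 for activators or inhibitors.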
4MU fluor = compounds fluorescent in 4-MU spectral region; compound autofluorescence, 340/450 nm, 4-MU equivalents; stronger effect = higher value; max dye-equivalent concentration, M; 59,000 compounds, 11% hits; in the data active = max dye-equivalent concentration above about 10 nM; inconclusive = mostly about 1.1 nM to 9.6 nM
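Intrinsic fluorescence at 340/450 nm (ex/em) was read after 15 min at room temperature in pH 8.0, 100 mM Tris. Each compound concentration expressed as 4-MU-equivalent concentration from a six-point 4-MU standard series on each plate.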
AID923 = qHTS Assay for Allosteric/Competitive Inhibitors of Caspase-1: Spectroscopic Profiling in AFC Spectral Region | compound fluorescence, AFC spectral region (405/520 nm) | Potency, µM (doses to about 57.5 µM), actives largely listed as activators | 75,000 compounds, 1.1% hits
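Compound autofluorescence profiled at 405 nm ex/520 nm em during kinetic caspase 1 run (50 nM enzyme, 5 uM Ac-WEHD-AFC, HEPES pH 7.5, 10 mM DTT). Titration up to 57 uM; baseline from regression intercept, normalized to AFC standard curve.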
Numbers stand for hits; [ ] = dose if it differs, or a comment. Unless noted, calls follow the shape of the dose curve; as a rule, active = well fitted curve in the direction sought with a large enough effect; inconclusive = small, poorly fitted or top-dose-only effect, or another doubt; inactive = no such curve, though single readings can be large; an effect the other way counts as inactive or inconclusive.

`Cc1c(C(=O)NCc2ccc3c(c2)OCO3)oc2ccc(S(=O)(=O)N3CCCC3)cc12` gave HADH2 inh inconclusive, A350 autofl inactive, HSD17B inhib 25µM, CRE-bla Fsk inactive, 4MU fluor inactive and AID923 inactive.
For N#Cc1c(N)c(C(=O)c2ccccc2)n2c1CCC2 the results were HADH2 inh inactive, A350 autofl inactive, HSD17B inhib inactive, CRE-bla Fsk inactive, 4MU fluor inactive and AID923 inactive.
CCCOCCOC(=O)c1[nH]c2c(c1C)C(=O)CC(c1cc(OC)ccc1OC)C2 (stereo unspecified) was read as HADH2 inh inactive, HSD17B inhib inactive, CRE-bla Fsk 2.5µM and AID923 inactive.
C=CCn1c(SCC(=O)NC2CCS(=O)(=O)C2)nc2scc(C3CC3)c2c1=O (stereo unspecified) was read as HADH2 inh inactive, A350 autofl inactive, HSD17B inhib inactive, CRE-bla Fsk inconclusive, 4MU fluor inactive and AID923 inactive.
For Cc1csc2ncc(C(=O)Nc3ccon3)c(=O)n12 the results were HADH2 inh 25µM, A350 autofl 1.9e-06M, HSD17B inhib 3.2µM, CRE-bla Fsk inactive, 4MU fluor 2.2e-06M and AID923 inactive.
For CC(C)=CCC/C(C)=C/CO/N=C1/C[C@@H](O)[C@@H](O)[C@@H]2[C@H]3C(=O)N(c4ccc(F)cc4F)C(=O)[C@@H]3CC[C@H]12 the results were HADH2 inh inactive[11.4 µM], HSD17B inhib inactive[11.4 µM] and AID923 inactive[11.5 µM].
For Cc1nc(NCCNC(=O)c2ccco2)c2c(C)c(C)sc2n1 the results were HADH2 inh inactive, A350 autofl inconclusive, HSD17B inhib inactive, CRE-bla Fsk 5.01µM, 4MU fluor inconclusive and AID923 inactive.
Screening COC(=O)CCC(C)C1CCC2C3C(O)C[C@@H]4CC(O)CC[C@@]4(C)C3CC(O)[C@]12C (stereo partly specified) returned HSD17B inhib inactive and AID923 inactive.
For Cc1c(C(=O)N2CCCc3ccccc32)oc2ccc(S(=O)(=O)N3CCOCC3)cc12 the results were HADH2 inh inactive, A350 autofl 1.9e-07M, HSD17B inhib inconclusive, CRE-bla Fsk inactive, 4MU fluor 1.5e-07M and AID923 inactive.
Screening CCN(CC)C(=O)c1sc2nc(-c3ccccn3)[nH]c(=O)c2c1C returned HADH2 inh 32µM, A350 autofl 3.7e-08M, HSD17B inhib 32µM, CRE-bla Fsk inconclusive, 4MU fluor 3.9e-08M and AID923 inactive.
Screening COc1ccc(C(=O)N2CCC3(CCCN(Cc4ccncc4)C3)CC2)cc1 returned HADH2 inh inactive, A350 autofl inactive, HSD17B inhib inactive, CRE-bla Fsk inactive, 4MU fluor inactive and AID923 inactive.
For CCOC(=O)c1c(NC(=O)COC)sc(C(C)=O)c1C the results were HADH2 inh inactive, A350 autofl inactive, HSD17B inhib inactive, CRE-bla Fsk 13µM, 4MU fluor inactive and AID923 inactive.
Screening CCN(CC)CCn1c(-c2ccccc2)nc2c(NCc3ccccc3)nc(C)nc21 returned HADH2 inh inconclusive, HSD17B inhib 20µM, CRE-bla Fsk inactive and AID923 inactive.
COc1ccc(-c2ccc(-c3noc(C(C)C)n3)c(OC)n2)cc1 was read as HADH2 inh inactive, A350 autofl 8.09e-08M, HSD17B inhib 31.6µM, CRE-bla Fsk inconclusive, 4MU fluor 6.13e-08M and AID923 inactive.
Cc1ccc2cccc(SCC(=O)N3CCOCC3)c2n1 was read as HADH2 inh inactive, HSD17B inhib 32µM, CRE-bla Fsk inactive and AID923 inactive.
Screening COc1ccc(NC(=O)c2cnn3c(C(F)(F)F)cc(-c4ccco4)nc23)cc1OC returned HADH2 inh inactive[11.4 µM], HSD17B inhib inactive, CRE-bla Fsk inconclusive and AID923 inactive.
For Cc1cccc(CNc2ccnc(-c3ccc(N(C)C)cc3)n2)c1 the results were HADH2 inh inconclusive, A350 autofl inconclusive, HSD17B inhib 25µM, CRE-bla Fsk inconclusive, 4MU fluor inconclusive and AID923 inactive.
Screening CCOC(=O)c1ccc(NC(=O)c2nn(CC)cc2Br)cc1 returned HADH2 inh inactive, A350 autofl inactive, HSD17B inhib inactive, CRE-bla Fsk inactive, 4MU fluor inactive and AID923 inactive.
Cc1cc(C)c(C#N)c(SCC(=O)CC(=O)OC(C)C)n1 was read as HADH2 inh inconclusive, A350 autofl 1.1e-08M, HSD17B inhib 32µM, CRE-bla Fsk inactive, 4MU fluor inconclusive and AID923 inactive.
`N#CC1=C(N)OC(c2ccccc2)=C(C#N)C1c1ccc2c(c1)OCO2` (stereo unspecified) gave HADH2 inh 20µM, A350 autofl inactive, HSD17B inhib 25µM, CRE-bla Fsk inconclusive, 4MU fluor inactive and AID923 inactive.
O=C(O)CSc1nc(-c2ccccc2)nc2c1oc1ccccc12 was read as HADH2 inh inactive, A350 autofl 2.2e-08M, HSD17B inhib inactive, CRE-bla Fsk inconclusive, 4MU fluor 2.3e-08M and AID923 inactive.
For Cc1ccc(-n2c(N)c(C(=O)N3CCCCC3)sc2=S)cc1 the results were HADH2 inh 6.3µM, A350 autofl inactive, HSD17B inhib inactive, CRE-bla Fsk inactive, 4MU fluor inactive and AID923 inactive.
CCC(=O)N1CCN(c2ccc(Cl)cc2NC(=O)c2ccc(Br)o2)CC1 was read as HADH2 inh inactive, A350 autofl 1.8e-07M, HSD17B inhib 25µM, CRE-bla Fsk inactive, 4MU fluor 1.6e-07M and AID923 inactive.
Screening CCOc1ccc(S(=O)(=O)Nc2ccc(Cl)cn2)c(C)c1C returned HADH2 inh inactive, A350 autofl 1.6e-07M, HSD17B inhib inactive, CRE-bla Fsk inactive, 4MU fluor 1.1e-07M and AID923 inactive.
Screening CCOC(=O)c1c(NC(=O)Cc2cccs2)sc(C(=O)N2CCCCC2)c1C returned HADH2 inh inactive, A350 autofl inactive, HSD17B inhib inactive, CRE-bla Fsk 2µM, 4MU fluor inactive and AID923 inactive.
`COc1ccc(-c2cc(=O)c3cc(OC)ccc3o2)cc1` gave HSD17B inhib 2.5µM and AID923 inactive.
Screening Nc1nnc(SCC(=O)Nc2ccc(F)c(Cl)c2)n1-c1ccccc1 returned HADH2 inh inactive, A350 autofl 3e-08M, HSD17B inhib inconclusive, CRE-bla Fsk inactive, 4MU fluor 2.5e-08M and AID923 inactive.
For Cc1cccc(NC(=O)c2cnc3scc(C)n3c2=O)c1 the results were HADH2 inh inconclusive, HSD17B inhib inconclusive, CRE-bla Fsk inactive and AID923 inactive.
CCC(=O)N1CCN(c2ccccc2NC(=O)c2cccc(C)c2)CC1 was read as HADH2 inh inconclusive, A350 autofl 3.8e-06M, HSD17B inhib inactive, CRE-bla Fsk inactive, 4MU fluor 3.2e-06M and AID923 inactive.
For CC(C)(CO[C@H]1C[C@H]2CC[C@@]1(C)C2(C)C)[N+](=O)[O-] the results were HADH2 inh inactive[11.4 µM], A350 autofl inactive, HSD17B inhib inactive[11.4 µM], CRE-bla Fsk inactive[7.6 µM], 4MU fluor inactive and AID923 inactive[11.5 µM].

Source: PubChem BioAssay (National Center for Advancing Translational Sciences (NCATS))
